# Reference: PubChem BioAssay AID651812 (National Center for Advancing Translational Sciences (NCATS), 2012)
# The whole screen tested about 2,100 compounds, of which about 650 (31%) were called active. Another 16% or so got no clear call; they are omitted. Some of the results follow. Values without a mark were called inactive. The call rests on the fitted dose curve; in most records, active means well fitted inhibition curve with a large enough effect; inconclusive means small, poorly fitted or top-dose-only effect; inactive means flat fitted curve, though single readings scatter.
# Assay: qHTS for inhibitors of Vif-A3G interactions: Cherry picks; further: nearly all actives have a fitted effect of over 80% in size; on activity, negative = fluorescence increase: % of control where 0% means no effect
# Details: HeLa A3G-eYFP + Vif (tagged APOBEC3G with the HIV-1 protein that degrades it), 24 h; Potency: eYFP fluorescence increase; series mostly up to 36.9 µM; activity, negative = fluorescence increase: at the top concentration
# Method in brief: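 HeLa cells stably expressing A3G-eYFP and Vif, cultured overnight then exposed to compounds at several concentrations for 24 hours at 37 C, 5% CO2; cellular yellow fluorescence (488 nm ex, 500-530 nm em) imaged on Acumen, MG132 positive control.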
# Potency means the concentration at half of the fitted maximal effect.
SMILES,"activity, negative = fluorescence increase",Potency
CC(NC(=O)/C(C#N)=C/c1ccc([N+](=O)[O-])o1)c1ccccc1 (stereo not drawn),,16.4 µM (active)
CCOc1ccc(C(C)=O)cc1COc1cccnc1[N+](=O)[O-],-3.29%,
CCCOc1ccc(N)cc1N,-3.69% [at 46.1 µM],
COc1cc(C(=O)N/N=C/C2CC=CCC2)cc(OC)c1OC (stereo not drawn),-2.79%,
N#CC(=Cc1ccccn1)c1nc(-c2ccc(Cl)cc2)cs1,,6.27 µM (active)
COc1ccc(NC(=O)N(Cc2cc3ccc(OC)cc3[nH]c2=O)CC2CCCO2)cc1 (stereo not drawn),-0.563%,
O=C(NC1CC1)c1cccc2c1C(=O)c1ccc(N3CCC(Cc4ccccc4)CC3)cc1S2(=O)=O,,23.1 µM (active)
CN(C)c1ccc(/C=C/c2cc(N(C)C)nc3ccccc23)cc1,,13 µM (active)
O=C(COc1ccccc1)NC(=S)Nc1cccc2c(O)cccc12,-6.15%,
O=C(/C=C/c1ccco1)NC(=S)Nc1ccc(N2CCCC2)cc1,-9.35%,
O=c1cc(-c2ccccc2)[nH]c2ccccc12,-0.648%,
CC(C)(C)c1ccc(Oc2ccc(NC(=O)c3ccccc3C(=O)O)cn2)cc1,-6.2%,
CCc1ccc2nc(N(CCCN(C)C)C(=O)c3ccc(S(=O)(=O)N(C)C4CCCCC4)cc3)sc2c1,0.585%,
Oc1ccc(C2=NNC(=NCc3ccc4c(c3)OCO4)SC2)c(O)c1,-6.47%,
CC1Sc2ccc(C(=O)NCc3ccccn3)cc2NC1=O (stereo not drawn),-21% [at 46.1 µM],
Cc1ccc(NC(=S)N/N=C2\CCCCC2C)cc1 (stereo not drawn),-7.25% [at 46.1 µM],
CCN1CCN(c2c(/C=C3\SC(=S)N(Cc4ccco4)C3=O)c(C)c(C#N)c(=O)n2C)CC1,,18.4 µM (active)
N#Cc1ccc(/C=C\c2nccc3c2[nH]c2ccccc23)cc1,,14 µM (active)
CN(C)c1ccc(/C=C/c2ccnc3ccccc23)cc1O,,18.4 µM (active)

SMILES,"activity, negative = fluorescence increase",Potency
Cc1cc(/C=C2\SC(=Nc3ccccc3)NC2=O)c(C)n1-c1ccc(S(N)(=O)=O)cc1,-12.8%,
N#C/C(=C\c1ccc(N2CCOCC2)o1)C(=O)NCCc1ccccc1,,23.1 µM (active)
Cc1ccc(C(=O)NC(=C(Cl)Cl)S(=O)(=O)c2ccc(Cl)cc2)cc1,-21.2%,
O=[N+]([O-])c1cc(-c2nc(-c3ccccc3)no2)ccc1NCc1ccco1,,10.3 µM (active)
O=C(COC(=O)C12CC3CC(CC(Cl)(C3)C1)C2)N1CCCCC1,-0.277% [at 46.1 µM],
COc1ccc2c(c1)c(C(=O)N/N=C/c1ccc(Cl)cc1)c(C)n2C,-0.209%,
COC(=O)c1c(-c2ccccc2Cl)noc1/C=C/N(C)C,0.705%,
CCS(=O)(=O)Nc1cccc(C2=NN(C(=O)c3ccco3)C(c3ccco3)C2)c1 (stereo not drawn),-1.87%,
Clc1ccc2c(c1)C(C1=NCCN1)c1ccccc1CS2 (stereo not drawn),-2.39%,
Cc1cccc(-c2noc(-c3ccc(NCc4ccco4)c([N+](=O)[O-])c3)n2)c1,,16.4 µM (active)
N#Cc1sc2nc(-c3cccs3)cc(-c3ccc(Cl)cc3)c2c1N,,15.8 µM (active)
O=C1CN(C(=O)c2cc(Br)c(Br)s2)c2ccccc2N1,-12.4%,
COc1ccc(-c2cc(-c3cccs3)nc3sc(C#N)c(N)c23)cc1,,16.4 µM (active)
COc1ccc2cc(-c3nc(Cl)c4c5c(sc4n3)CC(C)CC5)c(=O)oc2c1 (stereo not drawn),,4.11 µM (active)
COc1ccc(NC(=O)c2cccc3ccccc23)cc1,-0.0498%,
O=C(NCc1cccnc1)c1cccc(NS(=O)(=O)c2ccc(Br)cc2)c1,-0.847%,
Cc1ccc(C(=O)NN(C)c2nc3ccccc3nc2C(F)(F)F)cc1,0.321%,
N#Cc1c(Nc2ccccc2)[n+]([O-])c2ccc(Cl)cc2[n+]1[O-],-9.86%,
CCc1ccc(NC(=O)/C(C#N)=C/c2cc3ccc(C)cc3nc2N2CCOCC2)cc1,,14.6 µM (active)
